p53null 32C kill: selectivity test: cytotoxicity in p53 null cells, permissive temperature | 55,000 tested, 0.62% active | H1299-neo p53 null cells, ATP luminescence, 24 h, 32C | Potency, µM (doses to about 46.1 µM), hits mostly cytotoxic; note: nearly all actives have a fitted effect of over 55% in size
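Cells lacking p53 (H1299-neo) are plated at 600 per well and allowed to settle overnight at 37C. Test compounds (up to 46 uM) are added and held 24 hours at 32C, then ATP is quantified by luminescence.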
S16 viability: S16 Schwann cell cytotoxicity. S16 Pmp22-F2sN Schwann cells viability, CellTiter-Glo, 24 h. Potency, µM (doses to about 57.5 µM), actives largely listed as cytotoxic. 43,000 tested, 0.48% active. AID 1508642; note: nearly all actives have a fitted effect of over 65% in size
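Seed 500-1,000 S16 Pmp22-F2sN cells per well in phenol-red-free DMEM with 10% heat-inactivated FBS; pin-add 23 nL compound; incubate 24 h at 37C; add CellTiter-Glo, wait 15 min protected from light; read luminescence.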
p53null 39C kill: selectivity test: cytotoxicity in p53 null cells, nonpermissive temperature; Potency, µM (doses to about 46.1 µM), usual class: cytotoxic; 55,000 tested, 0.97% active; H1299 p53-null (neo) cells, 39C, ATPlite viability, 24 h; note: nearly all actives have a fitted effect of over 50% in size
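Luminescent ATP signal reported cell survival after H1299 lines (neo, p53 null; or p53 A138V) received up to 46 uM compound and 24 hr incubation at 39C.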
PMP22 txn prim: PMP22 gene transcription modulation | S16 Pmp22-F2sN Schwann cells (luciferase reporters placed in the Pmp22 gene), FLuc/NLuc coincidence luminescence, 24 h | Potency, µM (highest dose often 57.5 µM), actives largely listed as inhibitors | 43,000 tested, 2% active; active = clear falling dose curves in both reporters; inconclusive = both reporters move, but less clearly or upward; inactive = either reporter flat; the % is the NLuc reporter signal
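Rat S16 Pmp22-F2sN cells, 500-1,000/well in phenol red-free DMEM + 10% FBS, compound-treated 24 h (37C, 5% CO2). Luminescence: FLuc read, Stop&Glo added, NLuc read.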
pS6 MEF inh: mTORC1 pathway inhibition measured by phospho-rpS6 | Tsc2-/- p53-/- MEF, phospho-rpS6 immunofluorescence/PI, 24 h | Potency, µM (series often up to 38.3 µM), actives largely listed as inhibitors | 44,000 tested, 0.78% active; note: nearly all actives have a fitted effect of over 50% in size
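Compounds act on Tsc2-/-, p53-/- fibroblasts carrying an empty vector for 24 h before fixation and dual staining for phospho-S6 and DNA (propidium iodide). Values are percentages of cells above a rapamycin-defined pS6/PI threshold.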
SKOV3 invasion: ovarian cancer metastasis inhibition, 3D TME model; AID 1963576; Potency, µM (highest dose often 45.8 µM), actives largely listed as inhibitors; 46,000 tested, 0.1% active; SKOV3ip1-GFP adhesion/invasion on 3D omental model, fluorescence; note: nearly all actives have a fitted effect of over 65% in size
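Adhesion/invasion was scored as fixed GFP-labeled SKOV3ip1 cell counts (488/509 nm), normalized to DMSO and tomatine controls. Cancer cells in serum-free medium, with four compound doses (0.36-46 umol/L), sat 2 hr at RT then 16 hr at 37 C on a 48 hr fibroblast/mesothelial/ECM culture.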
Each line names hits and unclear results; the compound was inactive in the other large screens. Most compounds without a hit are left out; they make up all but 3% or so of the library. Unless noted, calls come from the whole dose curve; as a rule, active = well fitted curve in the direction sought with a large enough effect; inconclusive = small, poorly fitted or top-dose-only effect, or another doubt; inactive = no such curve, though single readings can be large; an effect the other way counts as inactive or inconclusive.

COc1ccc(C=CC(=O)Nc2ccccc2C(=O)O)cc1OC	none (no result: p53null 32C kill, S16 viability, p53null 39C kill, PMP22 txn prim, pS6 MEF inh)
COc1ccc(C2=NC(C)(C)N(CC(=O)Nc3cc(OC)cc(OC)c3)C2=O)cc1	none
Cc1ccc(-c2cnc(NCc3c(F)cccc3Cl)n2C)cc1	none
COC(=O)c1c(NC(=O)c2ccc(S(=O)(=O)N3CCCCC3)cc2)sc2c1CCN(C)C2	S16 viability inconclusive, PMP22 txn prim inconclusive, pS6 MEF inh 4.1µM, SKOV3 invasion inconclusive
O=C(Nc1ccc2nc(SCC(=O)N3CCOCC3)sc2c1)c1cccc(Cl)c1	p53null 32C kill 32µM, p53null 39C kill inconclusive
CCc1ccc(NC(=O)c2ccc3c(O)c(S(=O)(=O)c4ccccc4)c(=O)[nH]c3c2)cc1	p53null 32C kill 13µM, p53null 39C kill inconclusive
Cc1ccc(C(=O)Nc2ccc(C(=O)OCc3cc(=O)n4ccsc4n3)cc2)cc1	none
COc1ccc(C(=O)NC(c2ccc(Cl)cc2)c2cc(Cl)c3cccnc3c2O)cc1 (centres undefined)	p53null 32C kill inconclusive, S16 viability 4µM, PMP22 txn prim inconclusive
Cc1nnc(NC(=O)C(=O)c2cc(C)n(-c3ccc(C)c(C)c3)c2C)s1	S16 viability inconclusive, PMP22 txn prim 2.9µM
O=C(/C(C=Nc1ccc(Br)cc1)=C(/O)c1ccco1)C(F)(F)F	p53null 32C kill 5µM, p53null 39C kill inconclusive (no result: S16 viability, PMP22 txn prim, pS6 MEF inh, SKOV3 invasion)
CC(C)Cc1nn2cc(-c3cccc(Br)c3)nc2s1	p53null 32C kill 13µM, p53null 39C kill 16µM, PMP22 txn prim inconclusive
Cc1nn(-c2ccccc2)c2sc(C(=O)Nc3cccc(O)c3)cc12	S16 viability inconclusive, p53null 39C kill 25µM, PMP22 txn prim inconclusive
Cc1ccc(Nc2cc(-c3cccc(N4C(=O)c5ccccc5C4=O)c3)ncn2)cc1NS(C)(=O)=O	none (no result: p53null 32C kill, S16 viability, p53null 39C kill, PMP22 txn prim, pS6 MEF inh)
CCN(C(=O)CSc1nc2ccccc2nc1Cc1ccc(F)cc1)c1cccc(C)c1	none
Cc1ccc(CN2C(=O)C(O)(CC(=O)c3ccc(C)cc3)c3ccccc32)cc1 (centres undefined)	S16 viability inconclusive, PMP22 txn prim 7.6µM, pS6 MEF inh 9.3µM
COc1cc2c(NC3CCN(C(C)C)CC3)nc(C3CCCCC3)nc2cc1OCCCN1CCCC1	SKOV3 invasion 12µM (no result: p53null 32C kill, S16 viability, p53null 39C kill, PMP22 txn prim, pS6 MEF inh)
CSc1ccc(CCNC(=O)CCCn2c(=O)c3cccn3c3ccccc32)cc1	p53null 39C kill 13µM, pS6 MEF inh inconclusive
CC(=O)c1ccc(NC(=O)c2nc3ccccc3n(C)c2=O)cc1	p53null 32C kill 2µM
CCc1ccc(NC(=O)N2CCN(c3nnc(C)c4c(C)n(-c5ccc(Cl)cc5)nc34)CC2)cc1	p53null 32C kill inconclusive, p53null 39C kill 20µM, PMP22 txn prim inconclusive
COc1cccc(NC(=O)CSc2nc3c([nH]c4ccccc43)c(=O)n2-c2cc(C)cc(C)c2)c1	none
CC1CCN(S(=O)(=O)c2ccc3c(c2)CCN3C(=O)Nc2ccc(Br)cc2)CC1	PMP22 txn prim inconclusive
COc1ccc(Cn2c(=O)n(-c3ccc(OC)cc3)c(=O)c3c2c2cc(OC)ccc2n3C)cc1	none
COc1ccccc1NC(=O)C1=C(C)Nc2nc(SCc3cc(C)ccc3C)nn2C1c1ccccc1 (centres undefined)	S16 viability 10µM, PMP22 txn prim 17µM
COc1cc(-c2nc3ncccn3c2Nc2ccc(C)cc2C)ccc1O	S16 viability inconclusive, pS6 MEF inh 15µM
Cc1ccc(Cn2c(SCc3ccc(C(=O)N4CCCCC4)cc3)nc3ccncc32)cc1	S16 viability inconclusive
COc1ccc(-n2ncc3c(NC(C)(C)CO)ncnc32)cc1	p53null 32C kill 13µM, p53null 39C kill inconclusive

Assay outcomes deposited in PubChem BioAssay by National Center for Advancing Translational Sciences (NCATS).
